In PubChem BioAssay AID588432 (Broad Institute, 2011):
Active and inactive are the calls of the source.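 Rule for the calls: active = luciferase inhibitors whose fitted dose curve gives a half-maximal potency within ten times the top tested dose; inconclusive = flat curve with 30 to 70% inhibition, or a poor fit; inactive = the rest.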

Assay: luciferase inhibitors in kinase-free ADP detection – biochemical, luminescence, cherry-pick, set 04, artefact control for Dyrk1A inhibitor project, dose response (AID 588432)
Details: ADP-Glo luminescence without kinase, luciferase artifact; series mostly up to 12 µM

outcome, inactive:
c1cncc(CNc2nccc(-c3ccc4c(c3)OCO4)n2)c1
CS(=O)(=O)CCNCc1ccc(-c2ccc3ncnc(Nc4ccc(OCc5cccc(F)c5)c(Cl)c4)c3c2)o1
Cn1ccc2cc(-c3ccc4ncnc(NCc5cccc(F)c5)c4c3)ccc21
CN(Cc1cccs1)c1ncnc2ccc(-c3ccc4c(c3)OCO4)cc12
c1csc(CCNc2ncnc3ccc(-c4ccc5c(c4)OCO5)cc23)c1
Clc1ccc(CNc2nccc(-c3ccc4cn[nH]c4c3)n2)cc1Cl
c1nc(NCC2CCCC2)c2cc(-c3ccc4c(c3)OCO4)ccc2n1
COc1cc(-c2ccc3ncnc(NCCc4cnc[nH]4)c3c2)cc(OC)c1OC
Cc1ccc(CNc2ncnc3ccc(-c4ccc5c(c4)OCO5)cc23)o1
c1cncc(CNc2ccnc(-c3ccc4cn[nH]c4c3)n2)c1
Cc1cccc(CNc2ncnc3ccc(-c4cccc(Cl)c4)cc23)c1
Clc1ccc(CNc2ccnc(-c3ccc4[nH]ncc4c3)n2)cc1Cl
Clc1ccc(CNc2nccc(-c3ccc4[nH]ncc4c3)n2)cc1Cl
Cc1noc(CN(C)c2ncnc3ccc(-c4ccc5c(c4)OCO5)cc23)n1
Clc1ccc(CNc2ncncc2-c2ccc3c(c2)OCO3)cc1
Cc1csc(CNc2ncnc3ccc(-c4ccc5c(ccn5C)c4)cc23)c1
c1csc(CNc2ncnc3ccc(-c4ccoc4)cc23)c1
CCOC(=O)c1ccc(-c2ccc3ncnc(N(C)Cc4sccc4C)c3c2)o1
c1coc(CCNc2ncnc3ccc(-c4ccc5c(c4)OCO5)cc23)c1
Cc1ccsc1CNc1ncnc2ccc(-c3ccc4c(c3)OCO4)cc12
c1csc(CNc2ncnc3ccc(-c4ccc5c(c4)OCO5)cc23)n1
Cc1occc1CNc1ncnc2ccc(-c3ccc4c(c3)OCO4)cc12
O=[N+]([O-])c1cc(Nc2nccc(-c3ccc4c(c3)OCO4)n2)cc(C(F)(F)F)c1
Clc1ccc(CNc2ncncc2-c2ccc3c(c2)OCO3)cc1Cl
Clc1cc(Cl)cc(CNc2nccc(-c3ccc4c(c3)OCO4)n2)c1
c1cncc(CNc2ccnc(-c3ccc4[nH]ncc4c3)n2)c1
c1cncc(CNc2cc(-c3ccc4c(c3)OCO4)ncn2)c1
CCN(Cc1cccs1)c1ncnc2ccc(-c3ccc4c(c3)OCO4)cc12
FC(F)(F)c1cc(Br)cc(Nc2nccc(-c3ccc4c(c3)OCO4)n2)c1
Clc1ccc(CNc2cc(-c3ccc4c(c3)OCO4)ncn2)cc1Cl
Cc1c(-c2ccnc(NCc3cccnc3)n2)sc(=O)n1C
Cc1ccc(CNc2ncnc3ccc(-c4ccoc4C)cc23)o1
Cc1ccsc1CN(C)c1ncnc2ccc(-c3ccc(CO)o3)cc12
Cc1c(-c2ccnc(NCc3ccc(Cl)cc3)n2)sc(=O)n1C
